Source: PubChem BioAssay AID1117319 (Southern Research Institute, 2015)
The campaign covered roughly 260,000 compounds. About 1,500 (0.58%) were called active. Inconclusive results (about 5%) are left out.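 Rule for the calls: active = inhibition above a set limit at one or more doses, reproduced on every date tested; inconclusive = results disagree between test dates, or hit never tested in dose response; inactive = the rest.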 Not all results are given here. Measured potencies and affinities stand elsewhere.

These compounds were tested against Virion infectivity factor (Human immunodeficiency virus type 1 group M subtype B (isolate BH10)) + Virion infectivity factor (Human immunodeficiency virus type 1 group M subtype B (isolate BRU/LAI)) + Virion infectivity factor (Human immunodeficiency virus type 1 group M subtype B (isolate PCV12)) + Virion infectivity factor (Human immunodeficiency virus type 1 group M subtype B (isolate HXB2)) + DNA dC->dU-editing enzyme APOBEC-3G (Homo sapiens) (UniProt P69720+P69721+P69722+P69723+Q9HC16) (assay: HIV-1 Vif–A3G interaction blockers – biochemical, TR-FRET, GST-Vif 1-94, biotin-A3G peptide, dose response retest, primary screen (AID 1117319;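 note: Vif residues 1-94 fused to GST binding biotinylated APOBEC3G peptide 110-148; 0% = full assay without inhibitor and 100% = GST in place of GST-Vif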)). Details: TR-FRET GST-Vif / biotin-A3G peptide binding; hits give high values.

inhibition, inactive:
Cc1csc(SCC(=O)NC2CCS(=O)(=O)C2)n1 (stereo unspecified) -3.32%, COc1cccc(NC(=O)CN2C(=O)COc3ccc(S(=O)(=O)N4CCOCC4)cc32)c1 0%, CC(=O)c1ccc(NC(=O)c2ccc(-n3cnnn3)cc2)cc1 -12.9%, CCOC(=O)c1cccc(NC(=O)c2ccc(-n3cnnn3)cc2)c1 -5.14%, COc1ccc(NC(=O)CCc2ccccc2)cc1S(=O)(=O)N1CCCCC1 2.14%, O=C(Nc1nc2ccccc2s1)c1ccc2c(c1)S(=O)(=O)c1ccccc1C2=O 28.5%, O=C(c1ccc(Br)o1)N1CCN(C/C=C/c2ccccc2)CC1 2.12%, C/C(=N\NC(=S)NCc1ccccc1)c1ccc(C(C)(C)C)cc1 9.19%, C/C(CCC(=O)O)=N/Nc1ccc([N+](=O)[O-])cc1[N+](=O)[O-] 5.85%, CN1CCN(C2=C(NS(=O)(=O)c3ccccc3)C(=O)c3ccccc3C2=O)CC1 -3.21%, CN1CCN(C2=C(Cl)C(=O)N(Cc3ccccc3)C2=O)CC1 14.1%, NC(=O)C1CCN(C2=C(NS(=O)(=O)c3ccc(Cl)cc3)C(=O)c3ccccc3C2=O)CC1 10.6%, O=C1C(Cl)=C(NCCCN2CCOCC2)C(=O)c2ccccc21 3.39%, NC(=O)C1CCN(C2OC(=O)c3ccccc32)CC1 (stereo unspecified) -1.56%, CC(C)NC1=C(Cl)C(=O)c2ccccc2C1=O 2.61%, COc1ccc(OC)c(NC(=O)CNC(=O)Cn2c(C)cc3ccccc3c2=O)c1 7.41%, O=C(c1ccco1)N1CCN(C(=O)C2Cc3ccccc3CN2S(=O)(=O)c2ccc(F)cc2)CC1 (stereo unspecified) -4.72%, CN(Cc1cccc2cnccc12)C(=O)c1cc(COc2ccc(F)cc2F)on1 -7.76%, COc1cccc(CN2CCN(Cc3cccc4c3OCO4)CC2CCO)c1 (stereo unspecified) -2.33%, CCOC(=O)C(C(=O)NCc1ccc(F)cc1)c1ncc(C(F)(F)F)cc1Cl (stereo unspecified) 5.68%, Nc1ncnc(Nc2cc(C(F)(F)F)cc(C(F)(F)F)c2)n1 11%, COc1ccc(C(=O)N/C(=C/c2cccnc2)C(=O)N2CCCCCC2)cc1OC 2.36%, COc1ccccc1C(=O)N/C(=C\c1ccc(Br)cc1)C(=O)NCCC(=O)O -1.86%, Cc1oc(/N=C/c2ccc(O)cc2O)c(C#N)c1C -3.01%, Cc1oc(/N=C/c2ccccc2O)c(C#N)c1C 6.98%, Clc1cccc(C2=NOC(c3nnc(-c4ccccc4)o3)C2)c1 (stereo unspecified) -9.96%, Cc1cc(C)c(OCCNC(=O)c2ccccc2Sc2ccccc2C#N)c(C)c1 -2.47%, CC(=O)Oc1ccc(N2C(=O)C3C4C=CC(O4)C3C2=O)cc1 (stereo unspecified) -0.5%, CCOC(=O)C1CCN(C(=O)c2ccc3c(SCC(=O)O)c4c(nc3c2)CCCC4)CC1 -8.86%, O=C(O)CSc1c2c(nc3cc(C(=O)N4CCCC4)ccc13)CCCC2 4.71%, CCC(C)NC(=O)c1ccc2c(SCC(=O)O)c3c(nc2c1)CCCC3 (stereo unspecified) 7.55%, CCCN(C(=O)c1ccc2c(SCC(=O)O)c3c(nc2c1)CCC3)c1cccc(C)c1 18.7%, COc1cccc(/C=C2\SC(=S)N(CC(=O)N(C)C3CCS(=O)(=O)C3)C2=O)c1 (stereo unspecified) 3.59%, Cc1c(Cl)cccc1Nc1nc(N)nc(CSC(=S)N2CCOCC2)n1 0.88%, NS(=O)(=O)c1ccc(CCNS(=O)(=O)c2ccccc2)cc1 22.8%, O=C(CSc1ccc2nnc(-c3ccncc3)n2n1)Nc1nccs1 -1.26%, O=S(=O)(NCCN1CCCC1)c1ccc(C(F)(F)F)cc1 1.25%, N#Cc1c(-c2cccc(Br)c2)cc(-c2ccco2)[nH]c1=O 15.1%, N#Cc1c(-c2ccccc2)cc(-c2ccccc2)[nH]c1=O -8.66%, Cc1cc(-c2ccccc2)[nH]c(=O)c1C#N -1.26%, COc1ccc(-c2cc(C(F)(F)F)c(C#N)c(=O)[nH]2)cc1 -2.26%, COC(=O)c1ccc(NC(=S)N2CCN(Cc3ccccc3)CC2)cc1 10.9%, O=C(c1ccc(COc2ccc3ccccc3c2)o1)N1N=C(C(F)F)CC1(O)C(F)F (stereo unspecified) -0.12%, COc1cc2[nH]c(=S)nc(NCc3ccc(C)cc3)c2cc1OC -6.65%, O=C1C(O)=CC(=C(c2ccccc2)c2ccccc2)c2ccccc21 15.1%, Cc1ccc2c(CC(=O)OCc3csc(C)n3)coc2c1 11.1%, COc1cccc(OC)c1C(=O)OCC(=O)NCC(C)C 14.3%, CCC1(C)N([O-])C(C)=C(c2ccccc2)[N+]1=O (stereo unspecified) 4.55%, CC1(C)N([O-])C2=C(CCCC2)[N+]1=O 4.01%, CCc1ccc(N(C(=O)c2csnn2)C(C(=O)NC(C)(C)C)c2ccccn2)cc1 (stereo unspecified) 0.91%, O=C(c1n[nH]c(=O)c2ccccc12)N1CCN(Cc2ccc3c(c2)OCO3)CC1 4.07%, CCN(CC(=O)Nc1c(F)cccc1F)C(=O)c1ccc(N2CCCC2=O)cc1 -13.8%, CCOC(=O)c1csc(NC(=O)c2cc3ccccc3o2)n1 0.78%, Cc1csc(NC(=O)c2cc3ccccc3o2)n1 0.57%, Cc1ccc(OCC(=O)NCc2ccc3c(c2)OCO3)c([N+](=O)[O-])n1 8.23%, CC(C)C(=O)Nc1nnc(Cc2ccccc2)s1 -2.22%, CNC(=O)CC12CC3CC(CC(C3)C1)C2 6.4%, CCN1CCC(=NNC(=O)c2ccco2)CC1 5.57%, CCOP(=O)(OCC)c1nc(-c2cccc([N+](=O)[O-])c2)oc1N1CCCCC1 5.71%, COc1ccc(CCn2c(C)cc(C(=O)CSc3nnnn3C)c2C)cc1 26.9%, Cc1cc(C(=O)CSc2nnnn2C)c(C)n1CCc1ccc(F)cc1 15.4%
